Bioassay records: PubChem BioAssay, National Center for Advancing Translational Sciences (NCATS)
This is a sample that favours compounds with a hit; in the whole collection about 2.4% have one here.
D2 antag – antagonists of human D2 dopamine receptor. P14416. HEK293 TREx D2 cells, calcium flux, dopamine EC80. inhibition, % at 10 µM. 340,000 compounds, 2% hits. AID 485344; in the data active = inhibition above about 30%; inactive = below that, where a call was filed; also: 0% is about no effect
Target sequence (P14416 whole entry, looked up): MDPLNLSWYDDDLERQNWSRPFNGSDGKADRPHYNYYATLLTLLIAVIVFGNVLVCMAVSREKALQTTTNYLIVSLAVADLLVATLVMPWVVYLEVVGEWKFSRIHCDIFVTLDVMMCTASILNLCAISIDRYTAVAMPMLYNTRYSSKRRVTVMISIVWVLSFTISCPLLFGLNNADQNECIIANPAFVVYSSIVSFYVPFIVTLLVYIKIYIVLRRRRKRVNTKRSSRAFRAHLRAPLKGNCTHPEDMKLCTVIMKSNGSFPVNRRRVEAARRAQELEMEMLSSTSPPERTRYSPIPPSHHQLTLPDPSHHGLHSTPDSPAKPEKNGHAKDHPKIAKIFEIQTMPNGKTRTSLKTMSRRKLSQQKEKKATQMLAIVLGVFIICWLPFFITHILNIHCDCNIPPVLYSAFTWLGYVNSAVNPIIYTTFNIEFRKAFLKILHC
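HEK293 T-REx D2 cells, tet-induced, calcium dye no-wash. Cpd pintool add, 180 s kinetic, then EC80 DA, 180 s kinetic. Ca flux read.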
D2 ag-1 – activates the human D2 dopamine receptor; P14416; HEK293 T-REx D2 cells, calcium flux agonist mode; activation, % at 2 µM; 340,000 compounds, 0.53% hits; AID 485358;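 active = activation over 3 SD above normal in the single-dose calcium agonist read, cut at about 30% in these data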; also: 0% is about no effect
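Calcium-flux readout, 1 cycle/sec over 180 s following compound pin transfer, in inducible HEK293 Trex D2 cells (force-coupled); dopamine controls included. Positive calcium responses during this window marked compounds as potential agonists.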
D2 PAM-1 – potentiates the human D2 dopamine receptor allosterically | P14416 | DiscoveRx D2 beta-arrestin cells, luminescence, 90 min; 100% = 57 uM dopamine signal | potentiation, % (no concentration beside the values) | 360,000 compounds, 0.23% hits | AID 624464; in the data active = potentiation above about 50%; inconclusive = mostly about 30% to 49%
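PathHunter beta-arrestin assay in DiscoveRx D2 cells. Compounds were added with an EC20 of dopamine (50 nM final) for 90 min at 37 deg C. Luminescence was read 1 h after detection reagent, with 57 uM dopamine as the EC100 control.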
D2 PAM-2 – D2 dopamine receptor (human) potentiation. P14416. HEK293 T-REx D2, calcium flux, EC20 dopamine potentiation. potentiation, % at 10 µM. 340,000 compounds, 0.34% hits;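 active = potentiation over 3 SD above the plate norm, cut at about 30% in these data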; also: 0% is about no effect
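Tetracycline-induced HEK293 T-REx cells force-coupled to calcium signalling expressed D2; compounds were pin-added after a 10 s baseline, read kinetically 180 s, then an EC20 dopamine challenge followed with a further 180 s calcium read.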
D2 ag-2 – human D2 receptor agonism in beta-arrestin assay | P14416 | DiscoveRx PathHunter D2 beta-arrestin, luminescence, 90 min; 100% = 57 uM dopamine signal | activation, % (test concentration not listed) | 360,000 compounds, 0.084% hits | AID 624465; in the data active = activation above about 40%; inconclusive = between about 15% and that limit
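Agonist mode: compounds alone added to overnight-plated D2 PathHunter cells for 90 min at 37 C, with 57 uM final dopamine (EC100) defining full response. Beta-arrestin recruitment detected by chemiluminescent reagent, read after 1 h at ambient temperature.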
Starred values were filed as active, the others as inactive; ? = inconclusive; / = no result shown.

SMILES	D2 antag	D2 ag-1	D2 PAM-1	D2 PAM-2	D2 ag-2
Cc1cccc(NC(=O)COC(=O)c2cccc3c2C(=O)c2ccccc2C3=O)c1C	-15	0	90*	-1	?
CSc1ccc(/C=C(/Sc2nnc(-c3ccccc3)o2)C(=O)O)cc1	-17	2	-6	2	-4
CCOC(=O)N1CCc2c(sc3c2c(=O)n(CCc2ccccc2)c(=O)n3CC(=O)Nc2ccc(C)cc2)C1	/	/	/	-5	/
COc1ccc(CNC(=O)/C(C)=C\C(=O)O)cc1	36*	0	-8	1	1
COc1ccc(N(C(=O)CNC(=O)c2cccs2)C(C(=O)NCC2CCCO2)c2ccccc2)cc1 (stereo unspecified)	80*	0	-2	-16	4
COc1c(C)cc(Br)cc1C(=O)O	40*	1	-5	-9	-1
CCOC(=O)C1CCN(C(=O)COc2ccc(S(=O)(=O)NC(C)C)cc2Cl)CC1	7	0	-26	9	-1
CCCCNC(=S)NCc1ccc2[nH]c(C)cc2c1	30*	-2	-12	1	1
COc1ccccc1CN1C[C@@H]2C[C@@H](c3ccccc3C)N3CCC[C@@]23C1=O	-3	-1	-10	-2	-5
COc1c(C)cc(Br)cc1C(=O)Nc1ccccc1C	8	-2	-5	-3	-9
Cc1ccc(CN2CCN(Cc3ccc(C)s3)CC2CCO)cc1 (stereo unspecified)	69*	1	-2	-23	-3
Cc1c(C(Nc2ccccn2)c2ccccc2)c(=O)n(-c2ccccc2)n1C (stereo unspecified)	2	0	0	36*	4
N#Cc1cccc(Oc2ccc(S(=O)(=O)N3CCCC3)cn2)c1	35*	-1	1	-11	-2
COc1ccccc1/C=C/CN1CCC(Oc2cc(C(=O)NC3CC3)ccc2OC)CC1	59*	-1	1	-20	-5
CCCCc1c(O)nc(N2CCN(Cc3ccccc3)CC2)[nH]c1=O	/	/	-6	/	0
COc1cc(Cl)c(NS(=O)(=O)c2ccc3c(c2)CC(C)N3C(=O)C2CCC2)c(OC)c1 (stereo unspecified)	/	-1	/	2	/
Cc1ccc(C(=O)NCCc2c[nH]c3ccccc23)c(C)c1	74*	0	-10	-26	-4
CC(=O)c1sc(N/N=C\c2ccc(Br)cc2)nc1C	2	1	13	10	5
O=C1CCNc2cc3ccccc3cc21	6	0	55*	28	15
COc1ccc2c(C)c(CCC(=O)NCc3cccc(Cl)c3)c(=O)oc2c1	/	-1	/	0	/
COc1ccc(/C=N/NC(=O)C(=O)NCc2cccnc2)cc1OC	33*	0	5	3	-1
O=C(O)c1cccc(N/N=C/c2sc(N3CCOCC3)nc2-c2ccccc2)c1	-12	-1	112*	8	13
COc1ccc(/C=N/N(C(C)=O)c2nc(-c3ccc(C)cc3)cs2)cc1	-21	-1	18	30*	-1
Cc1ccc(C(=O)OCC(=O)N(C)c2ccccc2)c(C)c1	-18	-2	-12	-4	-3
Cc1cc(C)c2sc(N(Cc3cccnc3)C(=O)CCS(=O)(=O)c3ccccc3)nc2c1	/	0	/	2	/
SMILES	D2 antag	D2 ag-1	D2 PAM-1	D2 PAM-2	D2 ag-2
CC(=O)c1cccc(NC(=O)c2ccc(Cl)c(S(=O)(=O)N3CCOCC3)c2)c1	/	0	/	-7	/
N=c1c2c(-c3ccccc3)c(-c3ccccc3)n(Cc3ccco3)c2ncn1Cc1ccccc1	14	3	3	1	-3
N#CC(C#N)=C1C=C2C=C(N3CCCCCC3)CCC2CC1 (stereo unspecified)	83*	154*	10	-19	?
CC(C)CCNC(=O)CCc1nnc(Cc2c[nH]c3ccccc23)o1	-5	1	-2	1	-2
CCCCn1c(CNC(=O)CCC)nc2ccccc21	34*	-1	-12	-2	-3
CC1CCCCN1CCCNC(=O)Cn1ncc2c3ccccc3n(Cc3ccccc3)c2c1=O (stereo unspecified)	/	/	/	0	/
Cn1cccc1CNC(=O)Nc1ccc(Cl)cc1	31*	0	-25	5	-3
COc1ccc(Cl)cc1C(=O)N1CCN(c2ccccn2)CC1	-6	0	-5	-9	-2
COc1ccccc1CCNC(=O)c1ccc(NC(=O)N2CC(C)Sc3ccccc32)cc1 (stereo unspecified)	/	0	/	-4	/
O=c1cc(C(Cl)(Cl)Cl)oc2c1ccc1ccccc12	23	0	85*	-7	10
O=C(c1ccco1)N1CCN=C1SCc1ccccc1Cl	-30	1	-7	-3	-1
O=C(NC1CCCCC1)c1ccc(-n2cncn2)c([N+](=O)[O-])c1	/	/	-1	/	0
Cn1c(=O)c2nc(SCC(=O)Nc3cc(Cl)cc(Cl)c3)n(C)c2n(C)c1=O	/	1	/	16	/
COc1cccc(CC(=O)Nc2ccccc2C(=O)N2CCOCC2)c1	-4	0	-6	0	0
O=C(OCc1nnc(-c2ccccc2)o1)c1cc(S(=O)(=O)N2CCOCC2)c(Cl)cc1Cl	38*	0	3	-3	-1
CN=c1c([N+](=O)[O-])nn(-c2ccc3c(c2)OCCO3)n1O	2	-1	25	3	42*
CC1CCN(Cc2c(C(=O)N/N=C/c3cc(Br)ccc3O)nnn2-c2nonc2N)CC1	8	2	-3	6	-4
CC(O)CNC(=O)C(=O)Nc1c2c(nn1-c1ccc(Cl)cc1)CSC2 (stereo unspecified)	/	0	/	-9	/
O=C(NCc1ccccc1)c1n[nH]nc1-c1ccccc1O	31*	0	-8	8	0
CN(C)CCn1cnc2c(c1=N)C(c1ccccc1)c1ccc3ccccc3c1O2 (stereo unspecified)	62*	-3	-16	8	-3
COc1cc(Cl)c(C)cc1NC(=O)c1cnc(N2CCOCC2)c2ccccc12	/	1	/	-8	/
CCCN1CN(Cc2ccco2)c2nc3ccccc3n2C1	43*	-2	8	9	-1
Cc1cccc(C)c1OC(=O)C(c1ccccc1)c1ccccc1	-10	0	1	10	-3
OC1(c2cccc(F)c2)CCN(Cc2ccncc2)CC1	56*	0	-41	-22	-3
N/C(Cc1ccc([N+](=O)[O-])cc1)=N\OC(=O)c1ccccc1F	-9	1	153*	10	?
